GRIN3A LBD mod: modulates the human NR3A ligand-binding domain | NR3A LBD differential scanning fluorimetry, Tm shift; 0% = protein alone, 100% = glycine-bound protein | Tm shift relative to glycine control, % at 25 µM | actives 2.5% (n = 340,000);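 active means melting temperature shift of at least 10% of the positive control shift, at one fixed dose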
FAS TE block: blocks the thioesterase domain of human fatty acid synthase | AID 602261 | P49327 | recombinant FAS-TE, OMFH fluorogenic substrate, fluorescence endpoint | inhibition, % at 15 µM | actives 0.67% (n = 360,000);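 active means compounds whose normalised, plate-corrected inhibition of enzyme fluorescence in the single-dose primary screen is 50% or more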
rCAG binder: molecules binding r(CAG) RNA repeats; r(CAG) RNA repeat, TO-PRO-1 dye displacement fluorescence; inhibition, % at 3 µM; actives 1.3% (n = 370,000);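 active means inhibition above the plate cutoff, the mean of all test compounds on that plate plus 3 SD, cut at about 35% in these data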;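 further: higher means more dye released from RNA so lower well fluorescence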
NadD inh: blocks S. aureus nicotinate mononucleotide adenylyltransferase; inhibition, % at 20 µM; purified NadD enzyme, colorimetric absorbance read-out; actives 0.78% (n = 360,000); in the data active means inhibition above about 26%
Large screens that a line does not name were inactive. Sampled rows, rich in hits. Any-hit rate of the full collection: about 4.3%.

Cc1cc(C)c(-c2cc(NC(=O)COC(=O)c3ccc(NC(=O)CC#N)cc3)n(-c3ccccc3)n2)cc1C	GRIN3A LBD mod 27, NadD inh 54
Cc1[nH]n(-c2nc(-c3ccc(Cl)cc3)cs2)c(=O)c1N=Nc1ccc(O)cc1	GRIN3A LBD mod 19, NadD inh 37
CCc1ccc2nc(NC(=O)CN3C(=O)NC4(CCCC4)C3=O)sc2c1	GRIN3A LBD mod 11
N#Cc1c(SCC(=O)Nc2cccc(F)c2)sc2c(O)cc(=O)[nH]c12	rCAG binder 60.7
CCc1ccc([C@@H]2CC=C(C(=O)O)[C@H](c3ccc(Br)cc3)N2S(=O)(=O)c2ccc(C)cc2)cc1	none
Cc1c(C(=O)OCC(=O)Nc2ccc(S(N)(=O)=O)cc2)oc2c1ccc1ccccc12	GRIN3A LBD mod 18
COc1ccc(Oc2ccc(N/C=C3\CCCC3=O)cc2)cc1	none
O=C(Nc1cccc(-c2csc(Nc3ccc(Cl)cc3)n2)c1)c1cccc(C(F)(F)F)c1	GRIN3A LBD mod 26.3, rCAG binder 40.1
C=CCn1c(SCC(=O)Nc2ccc(F)cc2)nc2cc(C(=O)O)ccc2c1=O	GRIN3A LBD mod 15
C[C@@H]1ON(C)[C@H]2C[C@H]3c4[nH]c5c(-c6ccc(Cl)cc6)cccc5c4CCN3C(=O)[C@@H]12	none (no result: GRIN3A LBD mod, FAS TE block, NadD inh)
N#Cc1c(-c2ccccc2)nc(-c2ccncc2)[nH]c1=O	none
CC(C)CNC(=O)OCc1cn(Cc2ccccc2)nn1	none (no result: GRIN3A LBD mod, FAS TE block, NadD inh)
O=C(NCCc1c[nH]c2ccccc12)C(=O)c1c[nH]c2ccccc12	GRIN3A LBD mod 25
COc1ccc(-n2c(C)cc(C(=O)CN3C(=O)NC4(CCCc5sccc54)C3=O)c2C)cc1 (stereo unspecified)	none
O=C1N=c2ccccc2=C1c1sc(=S)n(Cc2ccccc2Cl)c1O	GRIN3A LBD mod 19.4
N#Cc1ccsc1NC(=O)COC(=O)c1ccc(NC(N)=O)cc1	none
O=C(COC(=O)CCc1c[nH]c2ccccc12)NCc1ccc(Cl)cc1	none
Cn1c(=O)[nH]c(=O)c2c1nc(SCCN1CCCCC1)n2Cc1ccccc1	GRIN3A LBD mod 12
Cc1ccccc1Cn1cc(COC(=O)N2CCOCC2)nn1	none (no result: GRIN3A LBD mod, FAS TE block, NadD inh)
O=C(COC(=O)c1ccc(O)cc1O)Nc1cc(-c2ccccc2)nn1-c1ccccc1	GRIN3A LBD mod 25
COC(=O)c1ccc(COC(=O)c2ccc(N(C)C)cc2)cc1	none
CC(=O)Nc1ccc(C(=O)N/N=C/c2cc(Br)cc(Br)c2O)cc1	GRIN3A LBD mod 19
Cc1nnc(NC(=O)CCN2C(=O)/C(=C\c3ccccc3)SC2=S)s1	none
C/C(=C/c1c[n+](Cc2ccc3c(c2)OCO3)c(N)[nH]1)Cn1[nH]c(=O)n(-c2ccccc2)c1=O	none (no result: GRIN3A LBD mod, FAS TE block, NadD inh)
COc1ccccc1[C@@H]1C(c2ccc(F)cc2)=NN(c2ccccc2)[C@H]1C(=O)N1CCOC1=O	FAS TE block 83.9
O=c1oc(-c2ccc(O)c(O)c2)cc2cc(O)cc(O)c12	GRIN3A LBD mod 20
CC1CCN(C2=NC(=O)N(c3ccc(Br)cc3)C(=O)C2)CC1	none (no result: GRIN3A LBD mod, FAS TE block, NadD inh)
COc1cccc(/C=C2/SC(=S)N(CC(=O)NNC(=O)c3ccccc3OC)C2=O)c1	NadD inh 39
CCN(CC)c1ccc(NC(=O)CSc2nc3ccccc3c(=O)n2-c2ccc(C)cc2)cc1	none (no result: GRIN3A LBD mod, FAS TE block, NadD inh)
CCOC(=O)c1ccccc1NC(=O)c1cn(-c2ccc(OC)cc2)c(=O)c2ccccc12	none
COC(=O)[C@]12C[C@H](CC(=O)N3CCN(C(=O)c4ccco4)CC3)C(=O)N(CCc3ccc(OC)c(OC)c3)C1=C[C@H](COCc1ccccc1)O[C@@H]2C	none (no result: GRIN3A LBD mod, FAS TE block, NadD inh)
COc1cccc(/C=N/NC(=O)c2ccc(-c3ccccc3)cc2)c1O	GRIN3A LBD mod 26
C#CCNC(=O)C[C@H]1C(=O)N(Cc2ccc(OC)cc2)C2=CCCCC[C@@]21C(=O)OC	none (no result: GRIN3A LBD mod, FAS TE block, NadD inh)
CCNc1ccc(Br)cc(C(=O)/C=C/c2c(Cl)cccc2Cl)c1=O	NadD inh 56 (no result: rCAG binder)
COc1ccc(/C=C2\SC(=N)N(c3nccs3)C2=O)cc1OC	none
CC(C)c1ccc(OC[C@@H](O)CN2CCC(C(O)(c3ccccc3)c3ccccc3)CC2)cc1	none (no result: GRIN3A LBD mod, FAS TE block, NadD inh)
C=CCn1c(SCC(=O)N(C)C)nc2cc(C(=O)O)ccc2c1=O	none
CCOC(=O)C1Nc2ccc(C)cc2C2C=CCC12 (stereo unspecified)	none
COC(=O)[C@]12C[C@H](CC(=O)NCCC(C)C)C(=O)N(Cc3ccc(Cl)cc3Cl)C1=C[C@H](C(C)(C)C)O[C@@H]2C	none (no result: GRIN3A LBD mod, FAS TE block, NadD inh)
COc1ccc(OC)c(NC(=O)Cn2cc(C#N)c3cc(Br)ccc32)c1	GRIN3A LBD mod 15.1
Cc1cccc([C@@H]2[C@@H]3C(=O)N(Cc4ccccc4)C(=O)[C@@H]3[C@]3(CC(C)C)C(=O)N(c4cccc(Br)c4)C(=O)N23)c1	FAS TE block 88.5 (no result: rCAG binder)
O=C(N/C(=C/c1cccc(Br)c1)c1nc(=S)[nH][nH]1)c1ccccc1	GRIN3A LBD mod 22.1
CCc1ccc(OCC(=O)NC(NC(=S)Nc2ccc(Cl)cc2)C(Cl)(Cl)Cl)cc1 (stereo unspecified)	GRIN3A LBD mod 23.8
COc1cc(/C=C(\C#N)c2ccccn2)ccc1OCc1ccc(Cl)cc1	GRIN3A LBD mod 13.6
Cc1ccc(NC(=O)Cn2nnc(C(=O)NCc3ccco3)c2N)cc1	none
N#Cc1c(C(F)(F)F)cc(-c2ccc(Cl)cc2)[nH]c1=O	rCAG binder 37.5
Cc1ccccc1N(C)C(=O)C1CCCN1S(=O)(=O)c1cccc2cccnc12 (stereo unspecified)	none (no result: GRIN3A LBD mod, FAS TE block, NadD inh)
O=C(Nc1ccc(-c2csc(Nc3ccccc3)n2)cc1)c1ccccc1	GRIN3A LBD mod 17.3
COc1cc(NC(=O)C2CCCN(S(=O)(=O)c3ccccc3[N+](=O)[O-])C2)cc(OC)c1 (stereo unspecified)	none (no result: GRIN3A LBD mod, FAS TE block, NadD inh)
COCCOc1ccc(C(F)(F)F)cc1NC(=O)COC(=O)Cc1c[nH]c2ccccc12	GRIN3A LBD mod 21
CCCCCn1c(NC(=O)c2ccco2)c(S(=O)(=O)c2ccc(C)cc2)c2nc3ccccc3nc21	GRIN3A LBD mod 15
CCn1cc(C(=O)N2CCCC2)c(=O)c2cc(S(=O)(=O)N3CC(C)CC(C)C3)ccc21 (stereo unspecified)	none
COc1ccc(OC)c(NC(=O)c2ccc(-c3csc(C)n3)cc2)c1	none
C=CCn1c(SCC(=O)Nc2cc(C)on2)nc2sc(C)c(C)c2c1=O	GRIN3A LBD mod 21
COc1ccc(/C=N/NC(=O)CCCOc2ccc(Cl)cc2Cl)cc1[N+](=O)[O-]	GRIN3A LBD mod 11.8
O=C(CSc1nnc(-c2ccc(Cl)cc2)n1-c1ccccc1)Nc1ccc(Oc2ccccc2)cc1	none (no result: GRIN3A LBD mod, FAS TE block, NadD inh)
COCC#Cc1cnc2c(c1)C(=O)N([C@@H](C)CO)C[C@H](C)[C@H](CN(C)C(=O)c1ccc3c(c1)OCO3)O2	none (no result: GRIN3A LBD mod, FAS TE block, NadD inh)
Cc1cccc(NC(=O)Nc2ccc(Cl)c(Cl)c2)n1	none
Cc1c(NC(=O)Nc2ccc(Cl)c(Cl)c2)sc(=S)n1C	GRIN3A LBD mod 22
Oc1ccc(/C=C/c2nc(-c3ccccc3O)n(-c3ccccc3)n2)cc1	GRIN3A LBD mod 14
CC(=O)Nc1ccc(Nc2nc(Cl)nc(Nc3ccc(NC(C)=O)cc3)n2)cc1	GRIN3A LBD mod 13
COc1cc([C@@H]2CC=C(C(=O)O)[C@H](c3ccc(F)cc3)N2S(=O)(=O)c2ccc(C)cc2)cc(OC)c1OC	none
Cc1ccc2nc(SCc3ccc([N+](=O)[O-])cc3)[nH]c2c1	FAS TE block 58
Cc1ccc(NC(=O)c2sc3ncn(CC(=O)N4CCN(c5ccccn5)CC4)c(=O)c3c2C)cc1Cl	GRIN3A LBD mod 14
O=C(Nc1cccc(-c2csc(Nc3ccc(Cl)cc3)n2)c1)c1cc([N+](=O)[O-])cc(C(F)(F)F)c1	GRIN3A LBD mod 20.1, NadD inh 41.9
Cc1nc(N2CCN(Cc3ccccc3)CC2)nc2c1C(=O)CC(c1ccco1)C2 (stereo unspecified)	none
Cc1cc2nc(CO)[nH]c2cc1C	GRIN3A LBD mod 15
COCc1ccc(C(=O)N2CCCC(N3CCN(c4ccccc4C)CC3)C2)s1 (stereo unspecified)	none
O=C(CNS(=O)(=O)c1ccc(F)cc1)N1CCN(c2ccccn2)CC1	none (no result: GRIN3A LBD mod, FAS TE block, NadD inh)
S=C(NCc1cccs1)Nc1cc(Cl)cc(Cl)c1	GRIN3A LBD mod 12
COc1ccc(OC)c(-c2csc(NC(=O)Cc3cc(OC)c(OC)c(OC)c3)n2)c1	none
O=c1oc(-c2ccc(O)c(O)c2)cc2cccc(O)c12	GRIN3A LBD mod 24
COc1ccc(S(=O)(=O)N2CCCc3nc(-c4ccc(Br)cc4)ccc32)cc1	none (no result: GRIN3A LBD mod, FAS TE block, NadD inh)

Screening results: PubChem, several laboratories
